Compounds with a hit are over-represented: about 19% of the library has one in this group of screens.
HT1080 IDH1KD tx: toxicity to HT-1080 IDH1 knockdown cells (counter line) | Potency, µM (doses to about 46.1 µM), inactives show at the highest dose activity, negative = toxicity, most hits filed as cytotoxic | 360,000 tested, 2% active | HT-1080 IDH1 knockdown viability, ATP luminescence, 48 h;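 further: potency means the concentration at half of the fitted maximal effect; 0% = DMSO wells and -100% = cell-free medium wells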
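Luminescent ATP read-out (CellTiter-Glo, 10 min at room temperature) after 48 h compound exposure at 37 °C gave viability of IDH1-knockdown HT-1080 cells. Activity was normalised to DMSO and cell-free wells, then fitted as concentration-response curves.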
IL-1B inflam inh: inhibitors of inflammasome signaling (IL-1 beta secretion); activity change, % at 57.5 µM; AID 743279; THP-1 LPS/ATP IL-1B secretion, AlphaLISA, 16 h; hits give low values; 360,000 tested, 4.7% active; in the data active means activity change below about -50%; inconclusive means mostly about -30% to -49%
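Secreted IL-1B measured by AlphaLISA bead assay after 16 h compound exposure of THP-1 cells; compounds (final up to 57.5 uM) added 1 h before LPS (250 ng/mL) and ATP (1.25 mM) stimulation; lower signal means less secretion.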
DT40 TDP1 no CPT: qHTS for Inhibitors of human tyrosyl-DNA phosphodiesterase 1 (TDP1): qHTS in cells in absence of CPT; DT40 Tdp1-/- hTDP1 cells, no CPT, ATP luminescence, 48 h; 420,000 tested, 15% active; Potency, µM (top dose mostly 46.2 µM), for inactives: top-dose activity change, negative = growth inhibition, most hits filed as inhibitors; AID 686978, 2013; further: potency means the concentration at half of the fitted maximal effect; nearly all actives have a fitted effect of over 55% in size
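Growth of hTDP1-complemented DT40 Tdp1-knockout cells is measured by ATP luminescence after at least 48 hr compound exposure at 37 °C, with DMSO substituting for the 20 nM CPT used in the parallel screen.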
HT1080NT lethal: kills 2HG-producing HT-1080-NT fibrosarcoma cells. Potency, µM (highest dose often 46.1 µM), without a hit: top-dose activity, negative = less viability, actives largely listed as cytotoxic. AID 686970. HT-1080-NT fibrosarcoma viability, CellTiter-Glo ATP luminescence, 48 h. 360,000 tested, 1.6% active;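 further: NT is the 2HG producing partner of a matched IDH1 knockdown line; potency means the concentration at half of the fitted maximal effect; 0% = DMSO-treated cells and -100% = media-only wells without cells; nearly all actives have a fitted effect of over 55% in size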
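Read-out is CellTiter-Glo luminescence after 10 minutes at room temperature, following 48 hours' compound treatment of HT-1080-NT cells (750 cells/well, RPMI, 5% FBS, 37 degrees C).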
DT40 TDP1 CPT: DT40-hTDP1 cell growth loss with CPT. chicken DT40 Tdp1-/-;hTDP1 cells + 20 nM CPT, ATP luminescence, 48 h. Potency, µM (series often up to 46.2 µM), inactives show top-dose activity change, negative = growth inhibition, most hits filed as inhibitors. 420,000 tested, 12% active. AID 686979; further: potency means the concentration at half of the fitted maximal effect; nearly all actives have a fitted effect of over 55% in size
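Chicken DT40 Tdp1-/- cells stably complemented with human TDP1 were seeded at 400 cells/well in medium containing 20 nM camptothecin, exposed to pin-transferred compounds, and grown at 37 °C for at least 48 hr. Viability was read as ATP luminescence.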
Active calls of the source: *; i = inactive; ? = inconclusive; . = no result given; [ ] = remark or other dose. Unless noted, the call rests on the fitted dose curve; in most records, active means well fitted curve in the direction sought with a large enough effect; inconclusive means small, poorly fitted or top-dose-only effect, or another doubt; inactive means no such curve, though single readings can be large; an effect the other way counts as inactive or inconclusive. Unless noted, on the % scale 0 is the no-effect control and ±100 the full control effect.

SMILES	HT1080 IDH1KD tx	IL-1B inflam inh	DT40 TDP1 no CPT	HT1080NT lethal	DT40 TDP1 CPT
CCc1nc2ccc(C(=O)N3CCN(c4cccc(C(F)(F)F)c4)CC3)cc2nc1CC	-27%	-18	?	-12%	?
Cc1ncsc1CCOC(=O)C12CC3CC(CC(C3)C1)C2	-6%	8	-27%	-7%	-24%
COc1ccc(S(=O)(=O)N2CCCCCC2)cc1C(=O)N(C)CCOc1ccccc1	0%	-5	18µM*	-1%	?
Cc1ccc(NC(=O)c2sc3ncnc(N4CCN(c5ccccn5)CC4)c3c2C)c(C)c1	-15%	?	18µM*	4%	?
CN(C)CCCN1c2ccccc2CCc2ccc(Cl)cc21	21µM*	?	10µM*	?	15µM*
CCCC(=O)Nc1ccc(C(=O)/C=C/c2ccc(SC)cc2)cc1	?	0	18µM*	?	13µM*
CN1C(=O)S/C(=C/c2cccnc2)C1=O	-5%	-3	-27%	16%	?
COc1ccccc1NC(=O)CN1C(=O)CC(c2ccc(C)c(C)c2)=Nc2ccccc21	.	.	23µM*	.	23µM*
COc1ccc(NC(=O)c2cc([N+](=O)[O-])ccc2N2CCCC2)cc1	2%	7	-5%	-1%	4%
Cc1ccccc1OCC(=O)NCC(c1ccc(Cl)cc1)N1CCCCC1 (stereo not drawn)	.	.	13µM*	.	21µM*
COc1cccc(Nc2sc(C(=O)c3ccc(Cl)cc3)c(N)c2C(=O)NCc2ccc(C)cc2)c1	.	.	4.6µM*	.	2.9µM*
COc1cc(/C=C/c2ccc3c(Br)cc(Br)c(O)c3n2)ccc1O	?	25	5.2µM*	?	3.3µM*
CC(=O)NC(c1ccccc1)c1cc(Cl)c2cccnc2c1O (stereo not drawn)	?	87	?	?	?
O=c1[nH]c(/C(Cl)=C/c2c(F)cccc2Cl)nc2cc(Cl)ccc12	?	22	?	?	-14%
CCCn1c(SCC(=O)c2cc(C)n(C3CC3)c2C)n[nH]c1=O	6%	-7	-18%	8%	-8%
COc1ccc(Cl)cc1NC(=O)COC(=O)CCNS(=O)(=O)c1cccs1	9%	-2	-17%	8%	22%
COCCn1c(SCC(=O)Nc2cccc(NC(C)=O)c2)nc2c([nH]c3ccccc32)c1=O	-11%	i	3.3µM*	-24%	?
COc1cc(/C=C/CN2CCN(Cc3ccc(C)o3)C(CCO)C2)ccc1O (stereo not drawn)	-13%	-6	-11%	-3%	-5%
O=C(c1cnn(-c2nccc(-c3ccco3)n2)c1C1CC1)N1CCCCC1c1cccnc1 (stereo not drawn)	.	.	-8%	.	14%[9.04 µM]
CCN(CC)S(=O)(=O)c1cccc(NC(=O)/C=C/c2ccc([N+](=O)[O-])cc2)c1	2%	5	?	13%	-2%
O=C(c1ccc2nc3ccccc3c(=O)n2c1)N1CCN(Cc2ccc3c(c2)OCO3)CC1	-6%	?	?	-7%	29µM*
C/C(=C\C(=O)c1ccc(Br)cc1)NNC(=O)c1ccccc1	-28%	46	18µM*	-31%	?
COc1ccccc1CNC(=O)COc1ccccc1OC	2%	-2	-1%	10%	-9%
CCc1ccccc1N1C(=O)C2C3C=CC(CC3)C2C1=O (stereo not drawn)	6%	12	-3%	-1%	-14%
Cc1cnc(-n2ncc(C(=O)N(C)CC3COCCO3)c2C2CC2)nc1-c1cccs1 (stereo not drawn)	.	.	-7%	.	-15%[9.04 µM]
SMILES	HT1080 IDH1KD tx	IL-1B inflam inh	DT40 TDP1 no CPT	HT1080NT lethal	DT40 TDP1 CPT
O=C(N[C@H]1C/C=C\C[C@@H](CC(=O)N(CCO)Cc2ccccc2)C(=O)N2CCC[C@@H]2COC1=O)OCC1c2ccccc2-c2ccccc21	1%	48	6.5µM*	3%	8.2µM*
C[C@@H](NC(=O)[C@H]1O[C@@H](n2cnc3c(N)ncnc32)[C@H](O)[C@@H]1O)c1cccc2ccccc12	?	?	-12%	?	-20%
COC(=O)C1=C(C)Nc2ncnn2C1c1ccc(OCc2ccccc2)cc1 (stereo not drawn)	9%	7	?	10%	-9%
CCc1nc2c(OCc3ccc(F)c(F)c3)cccn2c1N(C)C(=O)C(C)C	-2%	24	?	-16%	2%
COc1cc2cc(OC(C)=O)c3cc4c(cc3c2c(OC)c1OC)OCO4	22%	13	-2%	15%	-6%
CCc1ccc(S(=O)(=O)/N=C2/C=C(Sc3ncn[nH]3)C(=O)c3ccccc32)cc1	5.2µM*	-99*	0.73µM*	5.8µM*	0.65µM*
COc1ccc(C(=O)/C(C#N)=N/Nc2ccc([N+](=O)[O-])cc2)cc1	5.8µM*	77	0.52µM*	?	0.58µM*
CN(C)c1cccc(C(=O)NCC(c2ccco2)N(C)C)c1 (stereo not drawn)	0%	14	0%	0%	-5%
CC1=C(C(=O)Nc2ccc(C)cc2C)C(c2ccc([N+](=O)[O-])cc2)n2ncc(C(=O)Nc3ccc(F)cc3)c2N1 (stereo not drawn)	.	.	8.2µM*	.	8.2µM*
CCOC(=O)C(=CNc1ccc(-c2ccco2)c(Cl)c1)C(=O)OCC	0%	-12	16µM*	-1%	21µM*
COc1ccc(C2C(C(=O)Nc3ccccc3OC)=C(C)Nc3c(C(=O)Nc4ccccc4)cnn32)c(OC)c1 (stereo not drawn)	.	.	?	.	21µM*
O=C(Nc1cccc(-c2nc3ncccc3o2)c1)c1ccc(-c2cccc(Cl)c2Cl)o1	.	.	6.5µM*	.	5.8µM*
COc1ccc(CNc2nn3c(-c4cccc(C(=O)N(C)C)c4)cnc3s2)cc1	2%	?	18µM*	13%	23µM*

Screens from PubChem BioAssay.
